The list is not random: actives were taken first. Their share in the collection is about 3%.
SNCA expr inhib – reduces expression of the alpha-synuclein gene; HEK-293 SNCA-luciferase knock-in, luminescence, 24 h; Potency, µM (highest dose often 57.2 µM), for inactives: top-dose activity change, negative = inhibition, usual class: inhibitors; actives 0.17% (n = 140,000);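 also: potency is read from the fitted curve at half-maximal effect; plate controls were DMSO cells for no effect and cell-free wells for full effect; nearly all actives have a fitted effect of over 45% in size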
HEK293 viab – counter-screen for SNCA expression inhibitors: cell viability | HEK-293-SNCA-luc viability, GF-AFC fluorescence, 24 h | AID 1671193 | Potency, µM (top dose mostly 57.1 µM), for the others: top-dose activity change, negative = cytotoxicity, hits mostly cytotoxic | actives 0.12% (n = 150,000);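 also: potency is read from the fitted curve at half-maximal effect; 0% = DMSO-treated cells and -100% = medium-only wells without cells; nearly all actives have a fitted effect of over 30% in size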
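Cytotoxicity counterscreen: after 24 h compound treatment of genome-edited SNCA-luciferase HEK-293 cells, live-cell protease substrate GF-AFC read by fluorescence after 30 min; activity scaled between DMSO (0%) and medium-only (-100%), curves Hill-fitted.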
KDM5B inh – KDM5B demethylase inhibition. Q9UGL1. KDM5B demethylase, FDH-coupled NADH fluorescence (FDH is formaldehyde dehydrogenase). Potency, µM (top dose mostly 57.7 µM), usual class: inhibitors. actives 2.6% (n = 220,000); also: potency is read from the fitted curve at half-maximal effect; 0% is about no effect; nearly all actives have a fitted effect of over 70% in size
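Measured: NADH fluorescence change, 30 min, RT. System: KDM5BΔAP 200 nM final, H3K4me3 peptide, α-KG, Fe(II), ascorbate, NAD⁺ plus FDH, pH 7.5 HEPES. Compounds: titrated, 10 min pre-incubation with enzyme.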
IP6K1 inh – inhibitors of human IP6K1 | Q92551 | IP6K1 kinase, ADP-Glo luminescence, 2 h; hits give low values | activity change, % (series mostly up to about 58 µM) | actives 0.81% (n = 140,000) | AID 1645851; in the data active = activity change below about -25%; also: % is scaled to controls: 0 for no effect and ±100 for the full control effect
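ADP-Glo luminescence measures ADP made by human IP6K1 during a 2 h RT reaction with ATP/IP6 (mix at 1.3 mM/130 uM); top library doses 57.5 and 19.1 uM final.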
* hit, by the source's call; i = inactive; ? = inconclusive; / = no result shown; [ ] = another dose, or the depositor's remark. Unless noted, calls follow the shape of the dose curve; as a rule, active = well fitted curve in the direction sought with a large enough effect; inconclusive = small, poorly fitted or top-dose-only effect, or another doubt; inactive = no such curve, though single readings can be large; an effect the other way counts as inactive or inconclusive.

SMILES	SNCA expr inhib	HEK293 viab	KDM5B inh	IP6K1 inh
CC(=O)N1CCCC2(C1)CN(C)c1ccc(C(=O)NCCOc3ccccc3)cc12 (stereo unspecified)	-19.1%[87.6 µM]	5.0%[87.6 µM]	31.6µM*	-1.7
C=CCNC(=O)c1cc2cccnn2n1	32.8%[87.6 µM]	-8.4%[87.6 µM]	31.6µM*	4.4
CC[C@H]1CN2CCc3cc(OC)c(OC)cc3[C@H]2C[C@@H]1C[C@@H]1NCCc2cc(OC)c(OC)cc21	0.607µM*	?	/	/
COc1cccc(-c2nc(-c3c(C)noc3C)cc3c2cc(C)n3CCN(C)C)c1OC	32.0%[87.6 µM]	-17.6%[87.6 µM]	39.8µM*	-6.1
Cc1ccc(CN2CCNC(=O)C2CC(=O)N(CC(C)C)CC(C)C)cc1 (stereo unspecified)	?	-2.9%	?	-7.2
Cc1cn2nc(C(=O)NC3CCCCCC3)cc2c(N2CCCC2)n1	18.4%	17.8%	6.31µM*	10.2
Cn1nc(C2CCNC2)c2c(C(=O)NCc3ccncc3)cc(C3CC3)nc21 (stereo unspecified)	-14.5%	4.8%	?	-4.5
COCCOc1ccc(-c2nc(C)ccc2OC)cc1	-16.8%	3.1%	25.1µM*	10.2
COc1ccc(-c2cc(C(=O)NCc3c(C)cc(C)[nH]c3=O)c3c(c2)N(C)CCO3)cc1	-11.4%[87.6 µM]	-2.7%[87.6 µM]	31.6µM*	-13.6
Cc1ccc(NC(=O)c2cn3cc(-c4ccc(F)cc4)sc3n2)cc1	-1.2%	4.1%	/	-2.4
CCCOc1nccnc1NC1CCN(S(=O)(=O)CC)CC1	13.1%	0.9%	28.2µM*	-1.5
Cc1ncc2n1C(=O)N(C1CCN(Cc3ccncc3)CC1)C2	14.9%[87.6 µM]	?	39.8µM*	7.2
Cc1cccc(-c2nc3ccc(C(=O)NCc4ccccc4Cl)cc3o2)n1	26.3%	3.2%	/	16.5
Cn1cc(CC(=O)N2CCCc3ncc(C(=O)Nc4cccc(F)c4)cc32)c2ccccc21	-1.3%	?	31.6µM*	5.6
Cc1nc2nc(SCC(=O)NCc3ccccc3)nn2c(C)c1Cc1ccccc1Cl	-9.0%	12.9%	?	3.8
COc1ccccc1-c1cccc(CN2CCCC(C(=O)NCc3ccc4c(c3)OCO4)C2)c1 (stereo unspecified)	?	-10.1%	/	-9.7
O=C(Nc1cccc2ccccc12)O[C@@H]1CO[C@H]2[C@@H]1OC[C@@H]2NCC1CCCCC1	?	-28.2%[87.6 µM]	?	-0.7
Cc1cccc(OCCc2noc(C3CCCN(C(=O)c4ccoc4)C3)n2)c1 (stereo unspecified)	17.6%	3.0%	/	20.4
Cc1nc2cnccn2c1C(=O)NCCc1cccc(F)c1	/	/	/	-1.9
O=C(NCCCc1ccccc1)c1cc(-c2cc(Cl)cc(Cl)c2)c2cccn2n1	13.8%	10.9%	/	-10.5
O=C(c1ccccc1)N1CCCC2(C1)Nc1cccnc1NC2=NCc1ccccc1 (stereo unspecified)	2.6%	-6.0%	28.2µM*	0.0
Cc1cc(C(=O)N2CCn3nc(C(C)O)cc3C2)c2ccc(F)cc2n1 (stereo unspecified)	-28.4%	-0.2%	i	2.9
COc1ccc(F)cc1Nc1cnc2ccc(N(C)C)nn12	-22.2%[87.6 µM]	7.1%[87.6 µM]	31.6µM*	-16.9
O=C(NCc1cccc(Cl)c1)c1noc(-c2ccc3c(c2)OCO3)n1	12.8%	0.1%	28.2µM*	-3.1
CC(=O)Nc1cccc(-c2cnc3n[nH]c(-c4sccc4C)c3n2)c1	30.0%[87.6 µM]	?	i	1.8
SMILES	SNCA expr inhib	HEK293 viab	KDM5B inh	IP6K1 inh
Cc1noc(C)c1-c1cc2c(cc(C)n2CCN(C)C)c(-c2cccc(O)c2)n1	-8.1%[87.6 µM]	-9.5%[87.6 µM]	i	-13.2
CC(=O)Nc1ccc(NC(=O)Cn2ccn3nc4c(c3c2=O)CCCCC4)cc1	?	-20.4%	?	9.0
O=C1NCCCCCCN(C(=O)c2ccoc2)[C@H]2C[C@H](C(=O)N3CCN(c4ccccn4)CC3)C[C@@H]12	4.1%	-7.0%	31.6µM*	12.5
CCCCn1c(=O)c(C(=O)NCCCc2ccccc2)nc2cccnc21	5.5%	-9.7%	/	3.8
c1ccc(-c2ccnc3nc(-c4cccs4)nn23)cc1	131.0%	3.3%	31.6µM*	-7.2
O=C(Cc1ccccc1)N1CCC2(CC1)CN(c1ncccn1)CC2CO (stereo unspecified)	?	-6.7%	22.4µM*	19.3
C#CCNC(=O)c1cc(-c2ccccc2OC)c2cnn(C)c2n1	72.8%	-17.7%	89.1µM*	-6.1
Cc1noc(C)c1-c1cnc(Nc2cccc(C(F)(F)F)c2)c2c1CCO2	0.9%[87.6 µM]	-18.8%[87.6 µM]	35.5µM*	-14.2

Source: PubChem (National Center for Advancing Translational Sciences (NCATS))
